# SENP7 inh: SENP7 protease inhibition; AID 434973; Q9BQF6; inhibition, % at 5 µM; recombinant SENP7, Z-RLRGG-aminoluciferin luminescence, 40 min; actives 1.5% (n = 330,000);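 active means inhibition above about 50% at the single test dose, limit read from the data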;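 further: plate controls were DMSO with enzyme for no effect and no enzyme buffer wells for full effect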
# Target sequence (Q9BQF6 706-1050 limits assumed): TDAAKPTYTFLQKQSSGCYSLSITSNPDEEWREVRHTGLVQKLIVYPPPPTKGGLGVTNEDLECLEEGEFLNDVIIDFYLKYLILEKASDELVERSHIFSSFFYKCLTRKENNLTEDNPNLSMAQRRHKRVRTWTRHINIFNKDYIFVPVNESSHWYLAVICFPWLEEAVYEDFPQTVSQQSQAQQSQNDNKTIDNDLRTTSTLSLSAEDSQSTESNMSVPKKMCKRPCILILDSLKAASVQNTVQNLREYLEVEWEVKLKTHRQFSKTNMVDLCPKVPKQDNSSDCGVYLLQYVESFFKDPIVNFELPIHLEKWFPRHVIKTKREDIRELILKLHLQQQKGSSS
# SENP8 block-1: SENP8 protease inhibition; Q96LD8; purified SENP8, Z-RLRGG-aminoluciferin cleavage, luminescence; inhibition, % at 10 µM; actives 1.2% (n = 330,000); AID 2540; in the data active means inhibition above about 50%
# Target sequence (Q96LD8 whole entry, looked up): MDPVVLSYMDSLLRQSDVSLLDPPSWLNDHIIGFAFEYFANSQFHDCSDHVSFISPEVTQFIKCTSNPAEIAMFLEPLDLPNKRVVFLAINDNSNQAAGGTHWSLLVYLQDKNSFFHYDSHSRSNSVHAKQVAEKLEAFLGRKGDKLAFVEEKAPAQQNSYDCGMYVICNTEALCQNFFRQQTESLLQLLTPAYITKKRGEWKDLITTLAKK
# SENP6 block: blocks the human protease SENP6 | actives 1.8% (n = 330,000) | Recombinant SENP6 catalytic domain, aminoluciferin luminescence | inhibition, % at 10 µM;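 active means inhibition above about 50% at the single tested dose, limit read from the data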;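 further: plate controls were DMSO wells with enzyme for no effect and DMSO wells lacking enzyme for full effect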
# Platelet DG rel: modulates dense granule release in human platelets | human platelet-rich plasma, SFLLRN dense granule ATP release, luminescence | AID 1663 | inhibition, %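 (compounds screened at 7.5 µM in platelet-rich plasma)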 | actives 0.22% (n = 300,000);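 active means mean replicate score, as percent of positive control, at or above 50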
# SENP8 block-2: SENP8 (human) protease inhibition; recombinant SENP8, Nedd8 substrate fluorescence; inhibition, % at 20 µM; actives 0.64% (n = 360,000); in the data active means inhibition mostly above about 40%, no sharp cut-off; inactive means mostly below about 27%
# SENP8 confirm: confirmation of human SENP8 protease inhibitors; shares compounds with SENP7 inh; Recombinant SENP8, Z-RLRGG-aminoluciferin luminescence, 60 min; inhibition, % at 12.5 µM; actives 40% (n = 6,200); AID 488912;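 active means mean inhibition across replicates above about 50%, limit read from the data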
# SENP6 confirm: confirmation of human SENP6 protease inhibitors | AID 488915 | shares compounds with SENP7 inh | actives 58% (n = 6,200) | recombinant SENP6, Z-RLRGG-aminoluciferin luminescence | inhibition, % at 12.5 µM
# SENP7 confirm: human SENP7 inhibition, confirmed. shares compounds with SENP7 inh. recombinant SENP7, Z-RLRGG-aminoluciferin luminescence, 40 min. inhibition, % at 12.5 µM. actives 69% (n = 6,200). AID 488917
# Casp3 select: selectivity test for SENP inhibitors: human caspase-3 inhibition. purified caspase-3, Z-DEVD-aminoluciferin luminescence, 60 min. actives 60% (n = 6,200). shares compounds with SENP7 inh. inhibition, % at 12.5 µM. AID 488918;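 active means mean inhibition above about 50%, limit read from the data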;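 further: plate controls were enzyme with DMSO for no effect and wells without caspase-3 for full effect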
# Luc interf: counter-screen for SENP inhibitors: luminescence interference. shares compounds with SENP7 inh. Pre-incubated SENP8/Z-RLRGG-aminoluciferin, luciferase luminescence interference. inhibition, % at 12.5 µM. actives 39% (n = 6,200). AID 488919;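 active means mean inhibition above about 50% when retested at one dose, limit read from the data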;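 further: plate controls were DMSO wells with completed reaction for no effect and substrate without enzyme for full effect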
# An asterisk follows results filed as active; ? = inconclusive; . = no result shown. Compounds with a hit are over-represented: about 2.4% of the library has one in this group of screens.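 How the source made its calls, unless noted: active means mean inhibition above about 50% in the one-dose retest (limit read from the data); inactive means the rest.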
SMILES,SENP7 inh,SENP8 block-1,SENP6 block,Platelet DG rel,SENP8 block-2,SENP8 confirm,SENP6 confirm,SENP7 confirm,Casp3 select,Luc interf
CCOc1ccc2oc(C(=O)Nc3nccs3)c(C)c2c1,77.6*,22.1,10.6,.,-186.0,19.1,13.9,25.8,38.6,10.9
O=C(NNC(=O)c1cccs1)c1cccc(F)c1,2.9,-3.0,-17.7,-5.3,3.4,.,.,.,.,.
CC(=O)Nc1ccc(S(=O)(=O)NC2=C(N3CCN(Cc4ccccc4)CC3)C(=O)c3ccccc3C2=O)cc1,.,.,.,-2.7,25.4,.,.,.,.,.
Cc1ccc(NC(=O)Nc2ccon2)cc1,11.2,-2.0,5.8,7.2,16.6,.,.,.,.,.
O=C(NCCc1ccc(Cl)cc1)c1cc(S(=O)(=O)N2CCCCC2)c[nH]1,18.1,-2.9,-3.1,-23.1,8.6,.,.,.,.,.
Cc1oc(-c2nc3ccccc3n2C)cc1C(=O)c1ccccc1,47.5,85.1*,94.0*,.,-58.2,93.8*,94.5*,100.7*,94.2*,92.9*
CCOc1ccc(-c2cc(N3C(=O)Nc4ccccc4N3O)on2)cc1,39.3,17.6,54.1*,-2.2,3.2,43.5,42.2,78.9*,77.4*,66.7*
Cc1cc(C)c(NC(=O)c2ccc3c(c2)C(=O)N(Cc2cccnc2)C3=O)c(C)c1,-5.0,-6.6,-9.1,-11.9,8.9,.,.,.,.,.
O=C1CCN(Cl)C(=O)N1Cl,.,.,.,.,11.8,.,.,.,.,.
Cc1ccc(C(=O)NC2(O)C(=O)c3ccccc3C2=O)cc1C,60.5*,63.9*,64.4*,5.0,100.0*,70.1*,85.1*,74.3*,1.6,4.9
O=C(NC1=NCCS1)c1ccc(Cl)c(S(=O)(=O)N2CCOCC2)c1,-7.9,-6.6,-26.4,0.4,15.7,.,.,.,.,.
CC(=O)NC1Sc2ccccc2N=C1c1ccccc1 (configuration not stated),84.6*,84.1*,88.9*,-4.2,-69.7,-2.2,68.6*,97.4*,65.6*,30.7
COCCn1c(N)c(C(=O)NCc2cccs2)c2nc3ccccc3nc21,64.3*,87.2*,84.2*,-0.6,-280.4,-7.8,3.2,-4.0,2.8,-4.2
O=C(Nc1ccccc1O)c1ccc(NC(=O)C2CC2)cc1,-6.6,-10.7,-15.2,4.1,5.9,.,.,.,.,.
OC(c1ccc(CN2CCCCC2)cc1)c1ncc(-c2ccccc2)[nH]1 (configuration not stated),.,.,.,.,-6.6,.,.,.,.,.
COCCNC(=O)c1c(N)n(-c2ccccc2)c2nc3ccccc3nc12,0.3,39.4,61.6*,-3.7,-258.3,9.6,16.4,7.9,1.9,2.7
O=C(Nc1ccc2c(c1)OCO2)c1ccc(Cl)nc1,-1.9,-6.9,-2.8,-8.1,12.0,.,.,.,.,.
Cc1ccc2nc(-c3ccc(O)cc3)oc2c1,74.5*,85.5*,84.9*,18.9,-407.0,83.9*,83.8*,94.3*,67.7*,24.2
O=C(O)c1cc(C2CC2)nn1-c1ccccc1,-5.5,-11.3,-12.5,-0.6,14.0,.,.,.,.,.
COc1ccc2cc(C#N)c(SCC(=O)Nc3nonc3C)nc2c1,5.4,-3.3,-3.8,-4.5,-121.3,.,.,.,.,.
Cc1noc(C)c1C(=O)Nc1ccc(F)c(F)c1,-1.7,-7.4,4.5,-21.2,19.6,.,.,.,.,.
CC1CCC(C(C)C)C(OC(=O)CSc2n[nH]c(=O)[nH]c2=O)C1 (configuration not stated),-4.4,50.8*,-0.3,-0.6,4.7,-2.8,5.2,9.2,2.6,-9.1
CN(CC(=O)NCc1ccccc1F)S(=O)(=O)c1ccc(Cl)cc1,-4.8,-1.4,5.4,16.8,17.6,.,.,.,.,.
Cc1nn(-c2ccccc2)c(Cl)c1/C=N/Nc1ccc(Cl)c(C(=O)O)c1,91.7*,97.0*,100.2*,8.5,-15.6,99.3*,100.3*,102.7*,84.6*,80.1*
Cc1cccc(C)c1NC(=O)CN(C)C(=O)C(c1ccccc1)c1ccccc1,91.0*,0.8,13.5,-0.8,3.9,-3.9,-3.2,-6.8,-3.4,-3.8
SMILES,SENP7 inh,SENP8 block-1,SENP6 block,Platelet DG rel,SENP8 block-2,SENP8 confirm,SENP6 confirm,SENP7 confirm,Casp3 select,Luc interf
COc1cc(-c2ccc(Nc3ccccc3C(=O)O)c(OC)c2)ccc1Nc1ccccc1C(=O)O,3.5,60.0*,73.8*,.,30.5,-9.1,55.0*,24.4,7.8,68.6*
O=c1c2ccccc2nnn1CSc1ccc2c(c1)OCCO2,62.9*,48.6,16.2,-1.1,26.1,72.5*,70.4*,87.1*,71.8*,71.0*
COc1cc(C(=O)N=c2sc3ccccc3n2C)cc(OC)c1OC,2.0,-13.9,-21.6,4.5,-401.0,.,.,.,.,.
Cc1nc2cc(NC(=O)Nc3ccccc3Cl)ccc2n1C,97.3*,93.4*,88.4*,?,6.4,85.7*,92.4*,99.3*,94.3*,90.8*
COc1ccc(C(=O)Nc2nc3ccccc3c(=O)[nH]2)cc1,48.7,23.8,53.6*,13.5,5.4,27.0,23.2,59.0*,72.3*,41.0
Cc1cccc(NC(=O)c2onc3c2CCCC3)n1,97.0*,93.0*,95.3*,21.4,3.5,96.4*,97.6*,102.0*,97.5*,95.5*
O=c1c2c(nc3cc(-c4ccc(F)cc4)[nH]n13)CCCC2,54.5*,38.2,54.1*,3.3,-71.0,-2.1,8.0,22.3,36.6,4.7
CC(=O)N(C)c1ccc(C=C2C=Cc3ccccc32)cc1,.,.,.,.,25.1,.,.,.,.,.
NC(=O)c1ccc[n+](CC(=O)c2cccc([N+](=O)[O-])c2)c1,5.7,2.0,10.1,6.7,13.5,.,.,.,.,.
COc1cccc(OC)c1C(=O)Nc1ccncc1,-3.6,0.0,-10.3,-4.7,19.6,.,.,.,.,.
O=c1[nH]c(Nc2ccccc2)cc2cc(Br)ccc12,93.7*,96.5*,96.0*,-3.9,-173.5,95.9*,98.0*,96.1*,95.2*,17.6
c1ccc(C2=NN(c3ccccc3)CC2)cc1,58.5*,57.0*,5.7,?,-450.5,12.7,23.9,32.5,40.0,36.7
CN(C)/N=C/c1ccc([N+](=O)[O-])cc1[N+](=O)[O-],7.3,-5.4,-23.3,0.3,19.8,.,.,.,.,.
Cc1ccc(NC(=O)CN(C)C(=O)C(C)N2CCN(Cc3ccccc3C)CC2)cc1 (configuration not stated),2.2,5.6,-13.0,.,-3.3,.,.,.,.,.
COc1cc(/C=N/Nc2nc3ccccc3s2)cc([N+](=O)[O-])c1O,32.4,58.0*,10.8,11.8,41.9*,5.1,15.2,4.4,13.8,1.0
C[C@]12C=CC(=O)C=C1CC[C@@H]1C2=CC[C@]2(C)[C@@H](C(=O)CN3CCN(c4cc(N5CCCC5)nc(N5CCCC5)n4)CC3)CC[C@@H]12,30.5,75.8*,63.9*,1.6,22.4,.,.,.,.,.
